# Bioassay records as filed in PubChem BioAssay.
# The list is not random: actives were taken first. Their share in the collection is about 18%.
# LDHA inh = LDHA (human) enzyme inhibition; P00338; purified LDHA, NADH/diaphorase-resazurin fluorescence; active compounds read low; activity change, % (values are at about 110 or 230 µM); 480,000 tested, 0.15% active; AID 1347041; in the data active = activity change below about -30%; inconclusive = mostly about -25% to -30%;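 also: plate controls were DMSO wells for no effect and wells without enzyme for full effect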
#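 Human LDH5 (2 nM) was incubated with 0.06 mM NADH and 0.2 mM pyruvate for 5 min at room temperature in Tris pH 7.4. Remaining NADH was coupled through diaphorase/resazurin, and resorufin fluorescence was read at 0 and 20 min.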
# DT40 TDP1 CPT = growth inhibition of DT40 Tdp1-/-;hTDP1 cells with camptothecin (screen for TDP1 inhibitors). chicken DT40 Tdp1-/-;hTDP1 cells + 20 nM CPT, ATP luminescence, 48 h. Potency, µM (doses to about 46.2 µM), inactives show at the highest dose activity change, negative = growth inhibition, actives largely listed as inhibitors. 420,000 tested, 12% active. AID 686979; also: potency is read from the fitted curve at half-maximal effect; nearly all actives have a fitted effect of over 55% in size
#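 Chicken DT40 Tdp1-/- cells stably complemented with human TDP1 were seeded at 400 cells/well in medium containing 20 nM camptothecin, exposed to pin-transferred compounds, and grown at 37 °C for at least 48 hr. Viability was read as ATP luminescence.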
# Gal4-VP16 FLuc = inhibits Gal4-VP16 luciferase reporter, ROR gamma counter-screen; Drosophila S2 Gal4-VP16 UAS-luciferase, luminescence, 20 h; Potency, µM (doses to about 53.6 µM), without a hit: at the highest dose activity, negative = inhibition, actives largely listed as inhibitors; 310,000 tested, 3.5% active; AID 2546;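 also: Gal4-VP16 expression switched on by copper sulfate through the metallothionein promoter; potency is read from the fitted curve at half-maximal effect; nearly all actives have a fitted effect of over 50% in size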
# DT40 TDP1 no CPT = qHTS for Inhibitors of human tyrosyl-DNA phosphodiesterase 1 (TDP1): qHTS in cells in absence of CPT | 420,000 tested, 15% active | DT40 Tdp1-/- hTDP1 cells, no CPT, ATP luminescence, 48 h | Potency, µM (series often up to 46.2 µM), for the others: top-dose activity change, negative = growth inhibition, usual class: inhibitors; also: potency is read from the fitted curve at half-maximal effect; nearly all actives have a fitted effect of over 55% in size
#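 Cells were dispensed at 400 per well, compounds added by pin tool, plates incubated ≥48 hr at 37 °C, then CellTiter-Glo added for 30 min at room temperature before luminescence reading. Line: DT40 Tdp1-/- complemented with hTDP1; camptothecin omitted.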
# RORgamma inh = ROR gamma (mouse) transcription inhibition. Potency, µM (top dose mostly 53.6 µM), without a hit: top-dose activity change, negative = inhibition, most hits filed as inhibitors. 310,000 tested, 5.4% active. AID 2551. Drosophila S2 Gal4-RORgamma UAS-luciferase reporter, 20 h. P51450; also: potency is read from the fitted curve at half-maximal effect; nearly all actives have a fitted effect of over 60% in size
# Target sequence (P51450 whole entry, looked up, the tested form may be a part): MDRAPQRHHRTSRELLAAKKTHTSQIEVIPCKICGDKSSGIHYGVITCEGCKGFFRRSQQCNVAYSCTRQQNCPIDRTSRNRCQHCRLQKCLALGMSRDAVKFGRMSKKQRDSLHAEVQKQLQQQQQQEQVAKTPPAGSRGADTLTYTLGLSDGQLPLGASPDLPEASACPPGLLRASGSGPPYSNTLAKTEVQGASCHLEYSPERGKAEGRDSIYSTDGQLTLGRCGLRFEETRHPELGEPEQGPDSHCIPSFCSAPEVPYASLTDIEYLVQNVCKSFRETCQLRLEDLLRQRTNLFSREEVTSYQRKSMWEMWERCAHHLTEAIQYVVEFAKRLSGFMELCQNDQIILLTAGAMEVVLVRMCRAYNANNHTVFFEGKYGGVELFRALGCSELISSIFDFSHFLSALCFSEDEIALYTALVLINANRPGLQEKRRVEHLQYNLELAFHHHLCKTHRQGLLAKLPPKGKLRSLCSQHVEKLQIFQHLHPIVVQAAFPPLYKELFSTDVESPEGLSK
#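 Compounds are pin-transferred onto Drosophila Schneider cells expressing a copper-inducible Gal4–ROR gamma transactivation domain fusion. After 1 hr, copper sulfate is added to 700 uM final; luciferase is read 20 hr later.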
# IL1B secr inh = blocks inflammasome-driven IL-1 beta release. 360,000 tested, 4.7% active. THP-1 LPS/ATP IL-1B secretion, AlphaLISA, 16 h; active compounds read low. activity change, % at 57.5 µM; in the data active = activity change below about -50%; inconclusive = mostly about -30% to -49%
#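 Secreted IL-1B measured by AlphaLISA bead assay after 16 h compound exposure of THP-1 cells; compounds (final up to 57.5 uM) added 1 h before LPS (250 ng/mL) and ATP (1.25 mM) stimulation; lower signal means less secretion.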
# Numbers without * were called inactive; ? = inconclusive; / = no result given; ! = not confirmed by another sample; [ ] = dose if it differs, or a comment. Unless noted, calls follow the shape of the dose curve; as a rule, active = well fitted curve in the direction sought with a large enough effect; inconclusive = small, poorly fitted or top-dose-only effect, or another doubt; inactive = no such curve, though single readings can be large; an effect the other way counts as inactive or inconclusive. Unless noted, % is scaled to controls: 0 for no effect and ±100 for the full control effect.
SMILES,LDHA inh,DT40 TDP1 CPT,Gal4-VP16 FLuc,DT40 TDP1 no CPT,RORgamma inh,IL1B secr inh
CCCN(CCC)CCCNC(=O)Cn1ncc2c3ccccc3n(Cc3ccc(F)cc3)c2c1=O,-11,18µM*,/,21µM*,/,/
Cc1ccc(N(C(C)C(=O)NCc2ccccn2)S(C)(=O)=O)cc1C (configuration not stated),2,/,/,/,/,/
COc1ccccc1CNC(=O)c1ccc(-c2ccccc2Cl)o1,0,?,-6%,?,?,0
N#CCCN(C(=O)Cn1nc(Cc2cccnc2)c2ccccc2c1=O)c1ccccc1,3,/,/,/,/,/
CN(C)S(=O)(=O)c1cccc(C(=O)NC(=S)N(CCC#N)Cc2cccnc2)c1,-2,-1%,-25%[10 µM],3%,2µM*,32
COc1ccc2nc(NC3=NC(c4ccccc4)CC(=O)N3)nc(C)c2c1 (configuration not stated),-6,?,-8%,13µM*,-7%,15
OCCNc1ncnc2c1ncn2[C@H]1CN(C2CCCC2)C[C@@H](CO)O1,1,-1%,/,1%,/,22
COc1ccc(-c2csc(NC(=O)C3CCN(c4ncnc5sc(C)c(C)c45)CC3)n2)cc1OC,-12,2.9µM*,/,2.6µM*,/,64
CCc1ccccc1N/N=C(/c1ccccc1)c1ccc(Br)cc1,15,/,/,/,/,/
CCN(CC)c1ccc(C(=O)OCC(=O)Nc2ccccc2-c2ccccc2)cc1,-3,?,?,18µM*,-33%,21
NC(Cc1ccc(Cl)cc1)c1csc(Nc2cc(Oc3ccccc3)ncn2)n1 (configuration not stated),-12,-106%,/,?,/,-69*
O=C(COC(=O)c1cc(=O)c2ccccc2o1)Nc1ccc(F)cc1,3,/,/,/,/,/
N#Cc1nc(-c2ccc(OCc3ccccc3Cl)cc2)oc1N1CCC(C(N)=O)CC1,-9,-4%,/,-29%,/,/
COc1ccc(S(=O)(=O)N2CCN(Cc3ccc(OC)c(OC)c3)CC2)cc1,0,-35%,-4%,?,38%,-23
C[C@H]1CN([C@@H](C)CO)S(=O)(=O)c2ccc(C#CC3CC3)cc2O[C@@H]1CN(C)S(C)(=O)=O,-9,-27%,/,?,/,-4
Cc1ccc(C2CC(C(F)(F)F)n3nc(C(=O)NCc4c(C)nn(C)c4C)c(Cl)c3N2)cc1 (configuration not stated),6,4.6µM*,?,5.2µM*,-4%,-13
CN1CCN(c2ccc(NC(=O)c3ccc(-c4ccc(Cl)cc4)o3)cc2)CC1,-7,16µM*,?,21µM*,-45%,-99*
C=CCOC(=O)C1=C(C)OC(N)=C(C#N)C1c1ccc2c(c1)OCO2 (configuration not stated),1,26µM*,?,16µM*,?,18
COc1ccc(-n2c(C)nc3c(cnn3-c3ccc(C)c(C)c3)c2=O)cc1,-13,23µM*,5%,15µM*,67%,-7
O=C(Nc1cc(Cl)ccc1F)c1cccc2ccccc12,4,/,/,/,/,/
CC(=O)C1CCC2C3CC(C)=C4CC(O)CCC4(C)C3CCC12C (configuration not stated),1,3%,/,21µM*,/,-99*
Cc1c(Cl)c([N+](=O)[O-])nn1CCCC(=O)Nc1cccc(Cl)c1,3,?,?,?,?,-3
CCOc1ccccc1NC(=O)CSC1=Nc2ccccc2C2=NC(CC(=O)NCc3ccc4c(c3)OCO4)C(=O)N12 (configuration not stated),-5,?,/,23µM*,/,/
COc1cc(NC(=O)C2CCC(CNc3c(N4CCC(C)CC4)c(=O)c3=O)CC2)cc(OC)c1 (configuration not stated),-1,?,-8%,-7%,-29%,-62*!
Cn1c(=O)c2c(ncn2CC(O)COc2ccc(C#N)cc2)n(C)c1=O (configuration not stated),0,/,/,/,/,/
SMILES,LDHA inh,DT40 TDP1 CPT,Gal4-VP16 FLuc,DT40 TDP1 no CPT,RORgamma inh,IL1B secr inh
CCOc1cccc(/C=N/NC(=O)C2CCCC2)c1O,4,?,5%,?,2%,179
Cc1cc(NC(=O)COc2ccc3oc4ccccc4c3c2)no1,-5,?,-5%,21µM*,-3%,23
CCOC(=O)N1CCN(C(=O)c2ccc(OC)cc2)CC1,-8,0%,3%,-18%,1%,-12
COc1cc(C(=O)Nc2ccc(S(=O)(=O)N3CCc4ccccc43)cc2)cc(OC)c1OC,0,?,4%,16µM*,35%,-11
Cc1nn2c(SCC(=O)NCc3ccccc3Cl)nc3ccccc3c2nc1=O,-10,/,/,/,/,/
CN(C)c1ccc(/C=C/c2ccnc3ccc(F)cc23)cc1,/,13µM*,/,14µM*,/,/
O=C(c1cc[n+]([O-])cc1)N1CCc2c([nH]c3ccccc23)C1c1ccccc1Cl (configuration not stated),-3,-1%,-16%,-20%,1%,4
COc1ccc(-n2nc(C(=O)NCC(=O)N3CCC(C)CC3)c3ccccc3c2=O)cc1,-4,-4%,-17%,?,5%,?
CC(=O)NN=C(C)C,6,/,/,/,/,/
N#C/C(=C\c1ccc(N2CCOCC2)cc1)c1ccccc1,4,21µM*,-11%,15µM*,?,?
CC(C(=O)Nc1cc(Cl)cc(Cl)c1)N1CCN(c2ccc(O)cc2)CC1 (configuration not stated),13,/,/,/,/,/
CCOc1ccc(-n2c(-c3ccccc3)nnc2-c2ccccc2)cc1,-1,?,1%,?,-5%,-11
COC(=O)c1ccc(OC(=O)CS(=O)c2ccccc2[N+](=O)[O-])cc1 (configuration not stated),1,?,7%,26µM*,-12%,-1
COc1ccc(C(=O)Nc2ccc3c(c2)CCCN3C(=O)c2cccs2)c(OC)c1,-5,8.2µM*,-3%,12µM*,?,7
O=C(Nn1c(C2CCC2)nc2ccccc2c1=O)C1CCC1,-4,-6%,-9%,-11%,9%,-9
C=CCn1c(C)cc(C(=O)COC(=O)COc2ccccc2C#N)c1C,-4,-9%,1%,-12%,0%,5
O=c1cc(C(F)(F)F)[nH]c(=S)[nH]1,15,/,/,/,/,/
COc1ccc(C(=O)N/N=C/c2ccc(OC)c(COc3ccccc3)c2)cc1,-6,?,27%,?,27%,?
Cc1cccc(C)c1OCC(O)CN(Cc1ccccc1O)C1CCCCC1 (configuration not stated),-7,16µM*,2%,10µM*,-7%,-66*
C=C(C)CNC(=S)N=Nc1c(O)[nH]c2ccc([N+](=O)[O-])cc12,-1,4.1µM*,13µM*,4.6µM*,2.5µM*,12
CCCCc1nn2c(=O)cc(COC(=O)CNC(=O)c3cccc(C)c3)nc2s1,-4,/,/,/,/,/
